According to ChEMBL document CHEMBL4513216, “Probing the Open Global Health Chemical Diversity Library for Multistage-Active Starting Points for Next-Generation Antimalarials” (ACS Infect Dis, 2020):
Among all 65,000 compounds or so, about 2,100 (3.2%) showed an effect of 50% or more. The median lay at about -52%. The entries come from a sample that favours strong results as a whole.

Each compound was assayed on Plasmodium falciparum (assay: Screen against P. falciparum Asexual Blood Stage (ABS), at 5uM). Conditions: tested at 5 uM.
Type: functional, Dd2
`Cc1nnc(N2C[C@@H](OCCCn3cccn3)[C@H]3OCCC[C@H]32)s1` showed an INHIBITION of -31.4%. With `COc1ncc(C2(O)CCN(Cc3c(F)cccc3F)CC2)c(OC)n1` the INHIBITION was 13.1%. `CCOc1ccc(C(=O)Nc2c(C)nc3ccc(Cl)cn3c2=O)cc1` was tested, and the INHIBITION was -87.3%. `CCc1cc(C(F)(F)F)n2nc(C3CCCN3C(=O)COC)cc2n1` (configuration not stated) gave an INHIBITION of -17.9%. Work on `NC(=O)CN1CCC(NC(=O)COc2ccc(Cl)c(Cl)c2)CC1` yielded an INHIBITION of -138%. `Cc1nn(C)c(C)c1C1CCCN1C(=O)c1ccc(N(C)C)nc1` (configuration not stated) was tested, and the INHIBITION was -54.2%. `CCN(Cc1ccccc1)C(=O)CCN1C[C@@H](C(=O)O)[C@H](C2CC2)C1` was tested, and the INHIBITION was -49.1%. With `O=c1[nH]nc2c(N3CCOCC3)nccn12` the INHIBITION was -25.9%. In the case of `COc1cc2c(cc1CN1CCc3sccc3C1C)OCO2` (configuration not stated), the INHIBITION is reported as 69.3%. For `CCc1n[nH]c(C2CN(C(=O)c3ccnc(N(C)C)c3)CCO2)n1` (configuration not stated), the INHIBITION was -77.2%. `COc1ccc(C2(C(=O)NC3CCc4nccn4C3)CCCC2)cc1` (configuration not stated) showed an INHIBITION of 47.5%. For `CC(C)(C)CN(CCC#N)C(=O)c1cccc(CC#N)c1`, the INHIBITION was -98%. Compound `CN1[C@@H](C(=O)NCC2CC2)C[C@@H]2CN(Cc3ccco3)C[C@@H]21` has an INHIBITION of -99%. Work on `Cc1cnc(CCN(C)C(=O)c2ccc(O)nc2C)s1` yielded an INHIBITION of -151%. In the case of `Cc1cccc(N2CCOCC3(C2)CN(c2ccccc2)C(=O)CO3)n1` (configuration not stated), the INHIBITION is reported as -58.1%. `Cc1nc(CN2CCc3ncnc(C)c3CC2)cs1` showed an INHIBITION of -152%. `Cn1nccc1CNC(=O)Nc1cc(C(F)(F)F)c[nH]c1=O` was tested, and the INHIBITION was -32.9%. `Cc1cc(C(=O)N2CCc3ncnc(-c4cnn(C)c4)c3CC2)c(C)o1` showed an INHIBITION of -23.2%. Work on `O=C(O)c1cn(CC2CCCN(c3nccc4occc34)C2)nn1` (configuration not stated) yielded an INHIBITION of -30.1%. For `CN(C)CCO[C@@H]1CC[C@H]2[C@H]1OCCN2C(=O)c1ccnnc1`, the INHIBITION was -24.7%. For `COc1ccc(C[C@@H]2CC[C@H](CN(C)C3CCN(C)CC3)O2)cc1`, the INHIBITION was 50.9%. Compound `Cc1ccc(N2CCC3(CC2)CCN(C2CCOCC2)CC3)nn1` has an INHIBITION of -77.4%. `Cc1cnn(CC2CCN(CC(O)Cn3cccn3)CC2)c1` (configuration not stated) gave an INHIBITION of -78.8%. For `Cc1cc(N2CCCC(O)(CN(C)C)CC2)nc(-c2ccccc2)n1` (configuration not stated), the INHIBITION was 57.4%. `Cc1nc(CCCNC(=O)Nc2ccc(F)cc2F)n[nH]1` showed an INHIBITION of -12.9%. `Cc1noc(C2CCCN2C(=O)C2CCC2)n1` (configuration not stated) gave an INHIBITION of -24%. Work on `CN(Cc1cccs1)C(=O)CN1CCOC(Cn2cncn2)C1` (configuration not stated) yielded an INHIBITION of -56%. For `COc1ccc(CNCCc2ccn(-c3ccccc3)n2)cc1O`, the INHIBITION was 67.1%. `Cc1cnc(C(=O)NC(CN2CCCC2=O)c2ccccc2)cn1` (configuration not stated) was tested, and the INHIBITION was 69.6%. In the case of `CSCCc1ccc(NC(=O)NCc2ccnc(N(C)C)c2)cc1`, the INHIBITION is reported as -46.2%. Compound `O=C(C1CCCN(Cc2ccccc2)C1)N1CCc2sccc2C1` (configuration not stated) has an INHIBITION of 12.7%. With `CC(C)N1CC[C@H]2[C@H](C[C@@H](Cn3cccn3)N2c2nccs2)C1` the INHIBITION was 66.3%. Work on `Cc1cc2[nH]c(=O)oc2cc1S(=O)(=O)N1C[C@@H](N(C)C)[C@H](C(C)C)C1` yielded an INHIBITION of -101%. `CN(C)CCNc1ncccc1CNC(=O)Nc1cc(F)cc(F)c1` gave an INHIBITION of 55%. For `Cc1ccc(CN2Cc3ccccc3OC3(CCC(CO)CC3)C2)s1` (configuration not stated), the INHIBITION was -106%. Compound `CCC(NCc1ccccn1)c1ccccc1OCC(=O)NC` (configuration not stated) has an INHIBITION of -27.1%. Work on `Cc1ncsc1C(=O)N1CCN(CCC(C)C)CC1` yielded an INHIBITION of -64.6%. `Cc1cc(C)c(C(=O)N2CCCC(O)(CN3CCCC3)C2)cc1C` (configuration not stated) showed an INHIBITION of -30.5%. For `Cc1c(Cl)c(C(=O)NN2CCOCC2)nn1C`, the INHIBITION was -48.6%. For `CC(=O)N1CCCC(c2cccc(-n3ccnc3)n2)C1` (configuration not stated), the INHIBITION was -75.7%. `CC(=O)Nc1ncc(S(=O)(=O)Nc2ccc3c(c2)OCCO3)s1` gave an INHIBITION of -316%. `CCc1cnc(C)nc1NCCN1CCC(O)CC1` gave an INHIBITION of -27.7%. Work on `CC(C)n1nc(CN(C)C)c2c1CN(CC1CC1)CC2` yielded an INHIBITION of -87.1%. For `Cc1nc2ccccc2nc1CN1CCCC1Cn1cncn1` (configuration not stated), the INHIBITION was 62.3%. In the case of `COc1ccc(Oc2ncccc2F)cc1CN1CCCC1`, the INHIBITION is reported as 15.9%. With `CN(C(=O)CN1CCOC(Cn2cccn2)C1)c1nccs1` (configuration not stated) the INHIBITION was -24.5%. `CCc1nc(C2CCCN2Cc2nnc(C3CCC3)o2)no1` (configuration not stated) was tested, and the INHIBITION was -88%. Work on `COc1ccc(Cn2c(C3CCNCC3)cc3cccnc32)cc1` yielded an INHIBITION of 66.9%. With `CCOC(=O)N1CCN(c2nc(NC3CC3)c3ccccc3n2)CC1` the INHIBITION was 4.86%. `Cc1cc(C)nc(Nc2cc(C)nc(C3CCN(C(=O)CO)C3)n2)n1` (configuration not stated) gave an INHIBITION of -74.1%. Work on `COc1ccc(-c2nc(C)cc(SCC(N)=O)n2)cc1` yielded an INHIBITION of -104%. Compound `CC(=O)N1[C@H](CN(C)C)C[C@@H]2CN(C(=O)c3occc3C)CC[C@@H]21` has an INHIBITION of 55.3%. Work on `Cc1ccnc(NCCCN2CCc3ccccc32)n1` yielded an INHIBITION of 19.8%. `CC(C)(O)CN1CCN(C(=O)c2cccc3cccnc23)CC1` was tested, and the INHIBITION was 24.5%. Work on `O=C(NCCc1ccn(-c2ccccc2)n1)N1CCSCC1` yielded an INHIBITION of -122%. For `O=C(NCCNc1cc(N2CCCC2)cnn1)Nc1ccccc1F`, the INHIBITION was -93.6%. `O=C(N1CCN(CCO)CC1)C1(O)Cc2ccccc2C1` showed an INHIBITION of -1.26%. With `Cc1[nH]c(=O)[nH]c(=O)c1CN1CCCC(CCc2ccc(F)cc2F)C1` (configuration not stated) the INHIBITION was 52%. Compound `CC(C)(C)CC(=O)NCCn1nc(C2CCNC2)c2cccnc21` (configuration not stated) has an INHIBITION of -134%. `Cc1ccc(CCC(=O)N2CCOCC2)cc1Cl` was tested, and the INHIBITION was -148%. `c1ccc(-c2nc(CCNC3CCOC4(CCOCC4)C3)no2)cc1` (configuration not stated) gave an INHIBITION of -81.3%. Work on `Cc1nn(CC(F)F)c2c1c(C(F)F)cc(=O)n2CC(=O)O` yielded an INHIBITION of -111.45%. Work on `CCc1ccc(S(=O)(=O)NCC2CCN(c3cnccn3)CC2)s1` yielded an INHIBITION of -103%. With `O=C(c1ccc(F)cc1)N1CCN2C[C@H](OCc3cccnc3)C[C@H]2C1` the INHIBITION was 1.13%. `CC(=O)N1CC[C@H](c2nc3cc(C)ccc3o2)C1` showed an INHIBITION of -68.8%. `CC(C)(C)n1ncc(NCC(O)c2ccccc2)c(Cl)c1=O` (configuration not stated) showed an INHIBITION of -162%. With `CSc1ccc(CNC(c2ccccc2F)c2nccn2C)cc1` (configuration not stated) the INHIBITION was -98%. In the case of `CNS(=O)(=O)c1cccc(C(C)NCc2nccn2C(C)C)c1` (configuration not stated), the INHIBITION is reported as -9.39%. `Cc1ccc(CN(Cc2nc3c(cnn3C)c(=O)[nH]2)C(C)C)s1` gave an INHIBITION of -67.1%. With `CN(CC(O)CO)c1nc(-c2cccnc2)nc2c1CCNC2` (configuration not stated) the INHIBITION was -79.7%. With `Fc1ccccc1CNc1ccnc(C2CCNCC2)c1` the INHIBITION was 66.5%. Work on `Cc1cc(Oc2ccccc2F)nc(C2CCCCN2)n1` (configuration not stated) yielded an INHIBITION of 57.5%. `COCc1ncn2c1CN(C(=O)c1cccc3cccnc13)CC2` gave an INHIBITION of -90.6%. In the case of `Cc1cc(C)cc(CN2C[C@@H]3OCCN(CC(=O)N(C)C)[C@@H]3C2)c1`, the INHIBITION is reported as -93.1%. In the case of `CN(Cc1noc(C(C)(C)C)n1)Cc1ccccc1N1CCCC1`, the INHIBITION is reported as 16.2%. Compound `COCC(=O)N1CCC2(CC1)CN(c1ccsc1)C(=O)CO2` has an INHIBITION of -11.6%. `COc1cccc(C(O)CNC(=O)CC2CCCCC2)c1` (configuration not stated) showed an INHIBITION of -143%. In the case of `O=C1CC[C@H]2[C@H](CCN2c2ncccn2)N1c1ccccc1`, the INHIBITION is reported as -72.8%. `NC(=O)c1ccccc1Oc1cccc(C2CCCNC2)n1` (configuration not stated) gave an INHIBITION of 55.8%. `O=C(CCn1cccn1)N1CC[C@@H](c2ccc3ccccc3c2)[C@H](O)C1` showed an INHIBITION of 15.7%. With `Cc1nc(C)n(CC2CCCN(CC(=O)Nc3ccncc3)C2)n1` (configuration not stated) the INHIBITION was 60.6%. `CC(C)N(CC1CCCN(CC(N)=O)C1)C(=O)OC(C)(C)C` (configuration not stated) gave an INHIBITION of -14.8%. Compound `O=C(CCN1CCCO1)NC1CCCN(CC2CCCCC2)C1` (configuration not stated) has an INHIBITION of -105%. `CC(C)Cc1noc(CN2CCN(CCO)CC2)n1` gave an INHIBITION of 0.0946%. In the case of `CN1CCN(CCCNS(=O)(=O)Cc2ccccc2F)CC1`, the INHIBITION is reported as 18.6%. Compound `CCC1CN(C(=O)NCc2cccnc2-n2cccn2)CCO1` (configuration not stated) has an INHIBITION of -88.4%. With `COc1cccc(CNCC2CCN(CC(C)O)CC2)c1OC` (configuration not stated) the INHIBITION was -2.28%. Work on `CO[C@H]1CN(C(=O)c2cn3cc(C)ccc3n2)CC[C@@]12CCCO2` yielded an INHIBITION of -142%. Compound `CN(Cc1ccoc1)C(=O)C1(Oc2ccc(Cl)cc2)CCNCC1` has an INHIBITION of 66.9%. For `COc1ccccc1C(=O)Nc1ccc(OC2CCN(C)CC2)cc1`, the INHIBITION was 64.2%. Work on `CCCN1CCC(CNC(=O)C2(c3ccccc3)CCC2)C1` (configuration not stated) yielded an INHIBITION of 66.3%. `Cc1[nH]/c(=N\C(=O)c2csc(NC3CCCC3)n2)sc1C` gave an INHIBITION of 50%. With `CC(C)c1nc(CN(C)C2CCN(CCNS(C)(=O)=O)C2)no1` (configuration not stated) the INHIBITION was -20.9%. With `CC(NCc1cccc(Cl)c1)c1ccc(OCC(=O)NC2CC2)cc1` (configuration not stated) the INHIBITION was 51.7%. Work on `Cc1cccc(C(C(=O)NCCn2cccc2)N(C)C)c1` (configuration not stated) yielded an INHIBITION of 42.5%. `CN(C)CCC1CCCCN1Cc1cnc(-c2ccccn2)nc1` (configuration not stated) gave an INHIBITION of 38.9%. `CC(C)OCCC(=O)NCC(O)c1c(F)cccc1F` (configuration not stated) gave an INHIBITION of -37.7%. `CCOC1COC2(CCN(c3ccccn3)CC2)C1` (configuration not stated) showed an INHIBITION of -0.961%. For `Cc1cc(NC(=O)NC(C)CN2CCN(c3ccccc3)CC2)on1` (configuration not stated), the INHIBITION was 59.6%. For `N#Cc1cc(C#N)c(SCCC(=O)Nc2ccc(F)cc2)nc1N`, the INHIBITION was 13.7%. `Cc1nc(C)n(CC2CCCCN2Cc2ncc(C(C)(C)C)o2)n1` (configuration not stated) was tested, and the INHIBITION was -43.5%. `Clc1cccc(N2CCC(NCc3cc[nH]n3)C2)c1` (configuration not stated) gave an INHIBITION of -39.8%.
